Among the data in PubChem BioAssay (NCI) are growth values, retold here.

The panel holds about 83,000 compounds, 20% with a hit somewhere; the sample as a whole holds those more often.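 Method: cells in 96-well plates; compound added at one concentration; 48 h incubation; percent growth measured; values under 10 scored active.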 A number with no mark means an inactive call. Calls of active or inactive are those of the source.

Test systems include MOLT-4 leukemia; SR leukemia; RPMI-8226 leukemia; OVCAR-8 ovarian; OVCAR-5 ovarian; OVCAR-4 ovarian; SK-OV-3 ovarian; IGROV1 ovarian; OVCAR-3 ovarian; HS 578T breast; NCI/ADR-RES ovarian; T-47D breast; BT-549 breast; MDA-MB-435 melanoma; SW-620 colon; MCF7 breast; HCT-116 colon; HCC-2998 colon; KM12 colon.
Common to all, as to assay: NCI-60 one-dose screen, 48 h (100 = growth as untreated, 0 = no growth, -100 = all killed)
What all share (details): 10 µM unless noted

On to `CCOC(=O)[C@@H](C)C[C@H](Cc1ccccc1)NC(=O)c1csc([C@@H](C[C@H](C(C)C)N(C)C(=O)[C@H](CC)NC(=O)[C@H]2CCCCN2C)OC(C)=O)n1`, for which the growth in the experiment on MOLT-4 leukemia was 9.18% (active); with SR leukemia, 6.66% (active); with RPMI-8226 leukemia, 19.2%; in the experiment with OVCAR-8 ovarian, 5.75% (active); in the experiment on OVCAR-5 ovarian, 31.5%; in the experiment with OVCAR-4 ovarian it was 37.4%. Moreover, the growth was 20.9% in the experiment on SK-OV-3 ovarian; 22.6% in the experiment with IGROV1 ovarian; -6.1% (active) in the experiment on OVCAR-3 ovarian; 9.11% (active) with HS 578T breast; 7.74% (active) with NCI/ADR-RES ovarian; 53.1% with T-47D breast. Further, the growth was -18.9% (active) in the experiment with BT-549 breast; -35.7% (active) in the experiment on MDA-MB-435 melanoma; 30.3% in the experiment with SW-620 colon; 18.8% in the experiment with MCF7 breast; -7.81% (active) in the experiment on HCT-116 colon; 3.85% (active) in the experiment on HCC-2998 colon. Also, the growth in the experiment with KM12 colon is 4.85% (active).
For `COC(=O)[C@@H](C[C@H](Cc1ccccc1)NC(=O)c1csc([C@@H](C[C@H](C(C)C)N(C)C(=O)[C@@H](NC(=O)[C@H]2CCCCN2C)C(C)C)OC(C)=O)n1)NC(=O)OCc1ccccc1`, the growth in the experiment with MOLT-4 leukemia is 11.8% [9.5 µM]; in the experiment with SR leukemia, -23.3% [9.5 µM] (active); in the experiment with RPMI-8226 leukemia, -9.01% [9.5 µM] (active); in the experiment on OVCAR-8 ovarian, 13.3% [9.5 µM]; in the experiment on OVCAR-5 ovarian, 42.2% [9.5 µM]; with OVCAR-4 ovarian, 46.2% [9.5 µM]. Also, the growth was 12.4% [9.5 µM] in the experiment with SK-OV-3 ovarian; 13.2% [9.5 µM] in the experiment with IGROV1 ovarian; -23.7% [9.5 µM] (active) with OVCAR-3 ovarian; 12.9% [9.5 µM] in the experiment on HS 578T breast; 13.9% [9.5 µM] with NCI/ADR-RES ovarian; 78.8% [9.5 µM] in the experiment on T-47D breast. Also, the growth is -28% [9.5 µM] (active) in the experiment on BT-549 breast; -36% [9.5 µM] (active) with MDA-MB-435 melanoma; 26.1% [9.5 µM] with SW-620 colon; 27.8% [9.5 µM] with MCF7 breast; 1.64% [9.5 µM] (active) in the experiment on HCT-116 colon; 19.5% [9.5 µM] in the experiment on HCC-2998 colon. The growth with KM12 colon was 1.08% [9.5 µM] (active).
As to `COC(C(=O)[C@@H](O)[C@@H](C)O)[C@@H]1Cc2cc3cc(O[C@H]4C[C@@H](O[C@H]5C[C@@H](O)[C@H](O)C(C)O5)[C@H](O)C(C)O4)c(C)c(O)c3c(O)c2C(=O)[C@H]1O[C@H]1C[C@@H](O[C@H]2C[C@@H](O[C@H]3C[C@@H](O)[C@@H](O)C(C)O3)[C@@H](O)C(C)O2)[C@H](O)C(C)O1` (some centres not stated), the growth is 23.9% in the experiment on MOLT-4 leukemia; 14.3% in the experiment on SR leukemia; 9.15% (active) in the experiment with RPMI-8226 leukemia; 2.92% (active) with OVCAR-8 ovarian; 13.7% in the experiment with OVCAR-5 ovarian; 25.2% in the experiment on OVCAR-4 ovarian. Moreover, the growth in the experiment with SK-OV-3 ovarian is 25.5%; with IGROV1 ovarian, 18.2%; in the experiment with OVCAR-3 ovarian, 4.91% (active); in the experiment with HS 578T breast, 14.5%; in the experiment with NCI/ADR-RES ovarian it was 85.5%; in the experiment on T-47D breast, -1.75% (active). The growth in the experiment on BT-549 breast was -27.2% (active); in the experiment with MDA-MB-435 melanoma, -37.2% (active); in the experiment on SW-620 colon it was 22.2%; in the experiment with MCF7 breast it was 0.0061% (active); in the experiment with HCT-116 colon, 2.29% (active); in the experiment on HCC-2998 colon, -5.17% (active). Also, the growth with KM12 colon was 4.05% (active).
Regarding `Clc1ccc(CO/N=C(\Cn2ccnc2)c2ccc(Cl)cc2Cl)c(Cl)c1`, the growth in the experiment with MOLT-4 leukemia was -4.84% (active); in the experiment with SR leukemia it was -13.7% (active); in the experiment on RPMI-8226 leukemia, -3.32% (active); in the experiment on OVCAR-8 ovarian it was 9.94% (active); with OVCAR-5 ovarian it was 15.8%; in the experiment on OVCAR-4 ovarian it was 20.7%. The growth in the experiment with SK-OV-3 ovarian is 101%; in the experiment on IGROV1 ovarian, 6.54% (active); in the experiment on OVCAR-3 ovarian it was -60.1% (active); in the experiment with HS 578T breast, -4.93% (active); with NCI/ADR-RES ovarian it was -12.2% (active); in the experiment with T-47D breast, 101%. Also, the growth in the experiment with BT-549 breast is -44% (active); with MDA-MB-435 melanoma it was -13.2% (active); in the experiment on SW-620 colon it was 8.71% (active); in the experiment on MCF7 breast, 0.337% (active); with HCT-116 colon, -79.3% (active); in the experiment on HCC-2998 colon, 3.92% (active). Moreover, in the experiment on KM12 colon, the growth is -1.07% (active).
As for `C[C@]12CCc3sc(-c4cccc(F)c4)nc3C1=CC[C@@H]1[C@@H]2CC[C@]2(C)C(=O)CC[C@@H]12`, the growth with MOLT-4 leukemia was 5.82% (active); in the experiment on SR leukemia, 5.11% (active); in the experiment on RPMI-8226 leukemia, -2.88% (active); in the experiment with OVCAR-8 ovarian, 28.5%; with OVCAR-5 ovarian it was 87.2%; in the experiment with OVCAR-4 ovarian it was 65.1%. The growth in the experiment on SK-OV-3 ovarian was 17.9%; in the experiment on IGROV1 ovarian, 0.597% (active); in the experiment with OVCAR-3 ovarian it was 7.89% (active); in the experiment on HS 578T breast, 27.4%; in the experiment with NCI/ADR-RES ovarian, 68.3%; in the experiment with T-47D breast, 3.07% (active). For the same molecule, the growth was 23.2% in the experiment on BT-549 breast; 49.2% in the experiment with MDA-MB-435 melanoma; 3.81% (active) in the experiment with SW-620 colon; 10.8% with MCF7 breast; 0.513% (active) in the experiment with HCT-116 colon; 79.5% with HCC-2998 colon. The growth in the experiment with KM12 colon was 46.5%.
For the molecule `Fc1cccc(NCOOC2(OOCNc3cccc(F)c3)CCCCC2)c1`, the growth with MOLT-4 leukemia is 97.6%; in the experiment on SR leukemia it was 31.5%; with RPMI-8226 leukemia it was 99.6%; in the experiment on OVCAR-8 ovarian it was 96.8%; with OVCAR-5 ovarian it was 96.2%; in the experiment with OVCAR-4 ovarian it was 98.5%. Also, the growth in the experiment on SK-OV-3 ovarian was 103%; in the experiment with IGROV1 ovarian, 40.1%; in the experiment with OVCAR-3 ovarian it was 99.3%; with HS 578T breast it was 104%; with NCI/ADR-RES ovarian, 77.8%; with T-47D breast, 86.8%. For the same molecule, the growth is 102% in the experiment with BT-549 breast; 101% in the experiment with MDA-MB-435 melanoma; 104% in the experiment on SW-620 colon; 88.8% with MCF7 breast; 87.3% in the experiment on HCT-116 colon; 105% in the experiment with HCC-2998 colon. The growth with KM12 colon was 94.6%.
With `COc1ccc(/C=C\c2cc(OC)c(OC)c(OC)c2)c(NS(=O)(=O)c2ccc(Cl)cc2)c1O`, the growth with MOLT-4 leukemia is 10.1%; in the experiment on SR leukemia, 7.33% (active); in the experiment with RPMI-8226 leukemia it was 7.02% (active); with OVCAR-8 ovarian, 2.97% (active); in the experiment with OVCAR-5 ovarian, 49.2%; in the experiment with OVCAR-4 ovarian it was 33.1%. The growth with SK-OV-3 ovarian is 21.9%; with IGROV1 ovarian it was 30.1%; with OVCAR-3 ovarian, -31.1% (active); in the experiment with HS 578T breast, 10.9%; with NCI/ADR-RES ovarian, -7.04% (active); with T-47D breast it was 84.7%. Besides, the growth in the experiment with BT-549 breast is 58.2%; in the experiment on MDA-MB-435 melanoma it was -48% (active); with SW-620 colon, 27%; with MCF7 breast, 12.7%; in the experiment on HCT-116 colon it was 6.81% (active); in the experiment on HCC-2998 colon, 12.7%. Besides, in the experiment with KM12 colon, the growth is 1.25% (active).
For the molecule `Fc1c[c-]c(-c2ccccn2)c(F)c1.[CH3-].[Pt+2].c1ccc([PH+](c2ccccc2)c2ccccn2)cc1`, the growth with MOLT-4 leukemia is 8.87% (active); in the experiment with SR leukemia, -2.4% (active); in the experiment with RPMI-8226 leukemia, -8.21% (active); with OVCAR-8 ovarian it was 10.3%; in the experiment with OVCAR-5 ovarian it was -48.1% (active); in the experiment with OVCAR-4 ovarian it was -2.32% (active). Also, the growth in the experiment with SK-OV-3 ovarian was 5.32% (active); in the experiment with IGROV1 ovarian, -12% (active); in the experiment on OVCAR-3 ovarian, -22.2% (active); with HS 578T breast, -1.24% (active); in the experiment on NCI/ADR-RES ovarian, 32.1%; in the experiment on T-47D breast it was -7.66% (active). Further, the growth with BT-549 breast was -1.42% (active); in the experiment with MDA-MB-435 melanoma it was -50.5% (active); with SW-620 colon it was -11.6% (active); in the experiment with MCF7 breast, -16.3% (active); in the experiment on HCT-116 colon, -43.8% (active); in the experiment with HCC-2998 colon, 20.2%. For the same molecule, the growth with KM12 colon was 10.4%.
